The record followed here is PubChem BioAssay (NCATS).

Test [1] can be described thus: qHTS profiling of the MIPE4 collection as inhibitors of Plasmodium falciparum (DD2) proliferation (AID 743345). Conditions: P. falciparum Dd2 in erythrocytes, SYBR Green DNA, 72 h; at 28.5 µM (top of the series) unless noted. Summed up:
(§1)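 Parasite DNA was quantified by SYBR Green I fluorescence (ex 485, em 535 nm) after overnight lysis in saponin/Triton buffer at room temperature. Cultures at 0.3% parasitemia and 2.5% hematocrit were first exposed to compound for 72 h at 37 C; signals were normalised to artemisinin (0.29 uM) and vehicle wells.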
(In general: Quantitative high-throughput screening tests each substance at several concentrations.)

Test [2] in a line: qHTS profiling of the MIPE4 collection as inhibitors of Plasmodium falciparum (DD2) proliferation (Rep 2) (AID 743346). As to conditions: P. falciparum Dd2 in erythrocytes, SYBR Green DNA, 72 h; at 28.5 µM (top of the series) unless noted. A digest of the protocol:
as §1

Test [3] in a line: qHTS profiling of the MIPE4 collection as inhibitors of Plasmodium falciparum (HB3) proliferation (AID 743347).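 Further: plate controls were DMSO vehicle wells for no effect and artemisinin wells for full effect.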 Conditions: P. falciparum HB3 in erythrocytes, SYBR Green DNA, 72 h; at 28.5 µM (top of the series) unless noted. Summed up: as §1
Test [4] is described as follows: High-throughput drug toxicity screening in the BPDCN cell line Gen2.2 (AID 1224824).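 Further: cells exposed to compounds for 48 h before reading.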 Conditions: Gen2.2 BPDCN cells; at 45.8 µM (top of the series) unless noted. A digest of the protocol: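 CellTiter-Glo luminescence read after 48 h compound exposure at 37 C defines viability; percent activity set with DMSO as 100% and bortezomib (9.2 uM final) as 0%. 500 exponentially growing cells per well, RPMI plus 10% FBS.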

The nature of test [5]: High-throughput drug toxicity screening in the BPDCN cell line Cal-1 (AID 1224825). Conditions: Cal-1 BPDCN cell viability, qHTS; at 45.8 µM (top of the series) unless noted. Summed up:
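Percent activity derived from CellTiter-Glo luminescence, scaling DMSO to 100% and 9.2 uM final bortezomib to 0%. BPDCN Cal-1 cells (500/well, RPMI plus 10% FBS) incubated with compounds 48 hours at 37C before reading.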

The nature of test [6]: qHTS assay for measurement of the activity of small molecule inhibitors on Zika virus induced Caspase-3 activity in human iPSC derived neural progenitor cells (hNPCs) (AID 1224857; active means well fitted curve in the direction sought with a large enough effect; an effect the other way counts as inactive or inconclusive; further: % of control where 0% means no effect; nearly all actives have a fitted effect of over 65% in size). A digest of the protocol:
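Values are percent inhibition of virus-induced caspase-3/7 signal, scaled between uninfected cells and ZIKV-infected cells. Infection used 2 FFU/cell for 6 h after 1 h compound exposure.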

Test [7] is described as follows: qHTS assay for measurement of the activity of small molecule inhibitors on Zika virus induced Caspase-3 activity in human astrocytoma cells (AID 1224859; active means well fitted curve in the direction sought with a large enough effect; an effect the other way counts as inactive or inconclusive;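 further: plate controls were ZIKV-infected untreated cells for no effect and uninfected cells for full effect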). Summed up:
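Compound added 1 h pre-infection; ZIKV 2 FFU/cell on SNB-19 cells, 6 h, 37 C/5% CO2. Caspase-Glo 3/7 luminescence; values as % inhibition of ZIKV-induced caspase activity.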

A short description of test [8]: qHTS Screen of the MIPE 4.0 Collection Against Ewings Sarcoma (RDES) (AID 1259252; active means well fitted curve in the direction sought with a large enough effect; an effect the other way counts as inactive or inconclusive; further: nearly all actives have a fitted effect of over 35% in size; further: potency means the concentration at half of the fitted maximal effect). Summed up: (§2)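 Cells plated in serum-containing RPMI (5% FBS) and treated with compound dilutions for 48 h. Readout luminescent viability; normalization relied on vehicle (no inhibition) and media-only columns (full inhibition).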
The nature of test [9]: qHTS Screen of the MIPE 4.0 Collection Against Ewings Sarcoma (TC32) (AID 1259256; active means well fitted curve in the direction sought with a large enough effect; an effect the other way counts as inactive or inconclusive; further: nearly all actives have a fitted effect of over 45% in size; further: potency means the concentration at half of the fitted maximal effect). A digest of the protocol:
as §2

Test [10] is described as follows: qHTS Screen of the MIPE 4.0 Collection Against Ewings Sarcoma (EW8) (AID 1259255; active means well fitted curve in the direction sought with a large enough effect; an effect the other way counts as inactive or inconclusive; further: potency means the concentration at half of the fitted maximal effect; nearly all actives have a fitted effect of over 35% in size). Summed up: as §2
Test [11] in a line: qHTS profiling for inhibitors of Plasmodium falciparum (HB3) proliferation (AID 743324; active means well fitted curve in the direction sought with a large enough effect; an effect the other way counts as inactive or inconclusive;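 further: 100% = DMSO vehicle wells and 0% = artemisinin-treated control wells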). As to conditions: Plasmodium falciparum HB3 blood-stage proliferation; at 28.7 µM (top of the series) unless noted. A digest of the protocol: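 SYBR Green fluorescence (485 ex/535 em) of lysed cultures, incubated overnight at room temperature in the dark, quantifies parasite DNA. Infected erythrocytes at 0.3% parasitemia and 2.5% hematocrit were exposed 72 h; values normalized to DMSO and 0.29 uM artemisinin controls.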

Test [12] in a line: qHTS profiling of the MIPE4 collection as inhibitors of Plasmodium falciparum (3D7) proliferation (AID 743344).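 Further: scaled between DMSO vehicle wells and 0.29 µM artemisinin as full inhibition.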 Conditions: P. falciparum 3D7 in erythrocytes, SYBR Green DNA fluorescence, 72 h; at 28.5 µM (top of the series) unless noted. Summed up:
as §1

Test [13] can be described thus: Identifying Small Molecule Inhibitors of Pancreatic Cancer Stem Cells (Panc1, Spheroid) (AID 1259359; active means well fitted curve in the direction sought with a large enough effect; an effect the other way counts as inactive or inconclusive;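 further: compound exposure lasted 48 h before reading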). Summed up:
(§3)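 Endpoint: ATP-based luminescence, 48 h drug exposure. Bortezomib at 9.2 uM final as full-kill control; DMSO vehicle as negative control; activity normalized between vehicle and cell-free wells.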

Test [14] in a line: Identifying Small Molecule Inhibitors of Pancreatic Cancer Stem Cells (SN12C, Spheroid) (AID 1259360; active means well fitted curve in the direction sought with a large enough effect; an effect the other way counts as inactive or inconclusive; further: potency means the concentration at half of the fitted maximal effect). Conditions: Potency: SN12C spheroid viability. Summed up:
as §3

Test [15] in a line: Identifying Small Molecule Inhibitors of Pancreatic Cancer Stem Cells (A278, Adherent) (AID 1259361; active means well fitted curve in the direction sought with a large enough effect; an effect the other way counts as inactive or inconclusive; further: nearly all actives have a fitted effect of over 35% in size). A digest of the protocol:
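Pre-formed 14-day tumor spheroids or adherent cells dosed and incubated 48 h, 37C, 5% CO2. Viability assessed by CellTiter-Glo.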

The nature of test [16]: Identifying Small Molecule Inhibitors of Pancreatic Cancer Stem Cells (Panc1, Adherent) (AID 1259362; active means well fitted curve in the direction sought with a large enough effect; an effect the other way counts as inactive or inconclusive; further: potency means the concentration at half of the fitted maximal effect). As to conditions: Potency: viability. A digest of the protocol: as §3

Structures are written as SMILES. Results filed as inconclusive are left out. Calls of active or inactive are those of the source. Unless noted, how the calls were made is not given here.

`CNC(=O)c1ccc2c(C(=Nc3cccc(CN(C)C)c3)c3ccccc3)c(O)[nH]c2c1` came in with a parasite growth remaining, % of DMSO control (lower = more inhibition) in test [1] of 18.6%. In addition, in test [2], the parasite growth, % of control (lower = inhibition) was found to be 15.2%. The same compound yielded a growth, % of control in test [3] of 19%. Further, the cell viability, % of control (lower = more cytotoxic) in test [4] was found to be 4.19%. In addition, the viability (% of control) in test [5] was 19.6%. Besides, the Potency result in test [6], in [7] and in test [9] was “inactive” each time. Besides, the Potency in [8] is 16.6 µM (active).
As to `CC(C)(C)c1nc(-c2cccc(NS(=O)(=O)c3c(F)cccc3F)c2F)c(-c2ccnc(N)n2)s1`, in test [1], the parasite growth remaining, % of DMSO control (lower = more inhibition) was 16.6%. Besides, the parasite growth, % of control (lower = inhibition) in [2] came out at 35%. The same compound came in with a growth, % of control in test [3] of 10.3%. Further, the cell viability, % of control (lower = more cytotoxic) in [4] is 25.6%. In test [5], this compound came in with a viability (% of control) of 55.4%. The Potency result in test [6] and in test [7] was “inactive” in each case. For the same compound, the Potency in [8] was 6.62 µM (active); in test [10], 18.7 µM (active).
Regarding `CO[C@@H]1C(N(C)C(=O)c2ccccc2)C[C@H]2O[C@]1(C)n1c3ccccc3c3c4c(c5c6ccccc6n2c5c31)C(=O)NC4=O` (some centres not stated), the remaining proliferation (% of control), lower = more inhibition in test [11] stood at 120%. In addition, the parasite growth, % of DMSO control in test [12] is 17.5%. Moreover, the parasite growth remaining, % of DMSO control (lower = more inhibition) in test [1] was determined as 8.87%. In addition, in test [2], the parasite growth, % of control (lower = inhibition) came to 122%. The cell viability, % of control (lower = more cytotoxic) in [4] was 247%. Besides, in [5], the viability (% of control) came to 28.3%. Further, the Potency entry in test [6] and in [7] was “inactive” throughout. Besides, the Potency in test [8] was 4.18 µM (active).
Compound `CCOC(=O)[C@H]1O[C@H]1C(=O)N[C@@H](CC(C)C)C(=O)NCCC(C)C` yielded a parasite growth, % of DMSO control in test [12] of 15.6%. Also, in [1], the parasite growth remaining, % of DMSO control (lower = more inhibition) was determined as 12.9%. In addition, the parasite growth, % of control (lower = inhibition) in [2] turned out to be 15.6%. This compound also gave a growth, % of control in [3] of 4.47%. Also, the cell viability, % of control (lower = more cytotoxic) in [4] stood at 74.8%. Moreover, the viability (% of control) in test [5] is 95%. Moreover, the Potency result in [6], in test [7] and in test [8] was “inactive” throughout. The Potency in test [9] was 18.7 µM (active).
The compound `CNC(=O)[C@H](CC1=CN=C2C=CCC=C12)NC(=O)[C@@H](CC(=O)NO)CC(C)C` returned a parasite growth, % of DMSO control in test [12] of 22%. The compound further returned a parasite growth remaining, % of DMSO control (lower = more inhibition) in [1] of 47.4%. In test [2], the parasite growth, % of control (lower = inhibition) was 26.7%. The compound further had a growth, % of control in test [3] of 18.7%. Further, the cell viability, % of control (lower = more cytotoxic) in test [4] worked out at 31.3%. In addition, the viability (% of control) in test [5] is 8.09%. For the same compound, the Potency result in test [6], in [7], in test [8] and in test [9] was “inactive” throughout.
For the compound `CC1CNc2c(cccc2S(=O)(=O)N[C@@H](CCCN=C(N)N)C(=O)N2CC[C@@H](C)C[C@@H]2C(=O)O)C1` (some centres not stated), the parasite growth, % of DMSO control in test [12] was 82.3%. Also, in test [1], the parasite growth remaining, % of DMSO control (lower = more inhibition) was found to be 91.3%. In test [2], the parasite growth, % of control (lower = inhibition) came to 101%. This compound also came in with a growth, % of control in test [3] of 86.9%. The cell viability, % of control (lower = more cytotoxic) in test [4] is 225%. Further, the viability (% of control) in test [5] stood at 6.64%. Moreover, the Potency result in [6] and in test [7] was “inactive” throughout. Moreover, the Potency in test [8] was 9.35 µM (active); in [9], 14.8 µM (active).
Compound `Cn1c(=O)c(Oc2ccc(F)cc2F)cc2cnc(NC3CCOCC3)nc21` gave a parasite growth, % of DMSO control in [12] of 25.1%. This compound also showed a parasite growth remaining, % of DMSO control (lower = more inhibition) in test [1] of 86.4%. Moreover, the parasite growth, % of control (lower = inhibition) in [2] is 48.3%. In test [3], this compound displayed a growth, % of control of 35.7%. In test [4], the cell viability, % of control (lower = more cytotoxic) turned out to be 178%. In test [5], this compound registered a viability (% of control) of 93.3%. The Potency result in test [6], in test [7], in test [8] and in test [9] was “inactive” throughout.
Consider `COc1c(C)cnc(Cn2cnc3c(Cl)nc(N)nc32)c1C`, for which the remaining proliferation (% of control), lower = more inhibition in test [11] was determined as 9.05%. Moreover, the parasite growth, % of DMSO control in [12] is 28.9%. In addition, the parasite growth remaining, % of DMSO control (lower = more inhibition) in test [1] stood at 49.8%. Further, the parasite growth, % of control (lower = inhibition) in test [2] turned out to be 31.8%. The growth, % of control in [3] was 21.1%. Also, the cell viability, % of control (lower = more cytotoxic) in test [4] stood at 9.9%. This compound also came in with a viability (% of control) in test [5] of 18.7%. Besides, the Potency entry in [6], in [7] and in test [13] was “inactive” each time. Also, the Potency is 0.187 µM (active) in [8], 0.132 µM (active) in [9], 264 nM (active) in test [14] and 33.2 nM (active) in test [16]. The IC50 (viability decrease) in [15] is 93.5 nM (active).
